Assay type in all cases: functional
Assay [1] addresses Solute carrier family 2, facilitated glucose transporter member 1 (Homo sapiens) (UniProt P11166). In words: ST_JUDE_LEISH: Cytotoxicity at 2uM final concentration against transgenic Leishmania Mexicana promastigotes LmGLUT1 that are glucose transport deficient and complemented with the human glucose transporter GLUT1. Activity is measured by DNA content using SYBR green in vitro.

The target of assay [2] is Hexose transporter 1 (Plasmodium falciparum) (UniProt O97467). In words: ST_JUDE_LEISH: Cytotoxicity at 2uM final concentration against transgenic Leishmania Mexicana promastigotes LmPfHT that are glucose transport deficient and complemented with the Plasmodium falciparum hexose transporter. Activity is measured by DNA content using SYBR green in vitro.
Assay [3] has as its target Glucose transporter (Leishmania mexicana) (UniProt O61059). In words: ST_JUDE_LEISH: Cytotoxicity at 2uM final concentration against transgenic Leishmania Mexicana promastigotes LmGT2 that are glucose transport deficient and complemented with the L. Mexicana glucose transporter 2. Activity is measured by DNA content using SYBR green in vitro.

Sequence of Solute carrier family 2, facilitated glucose transporter member 1 (Homo sapiens) (P11166 whole entry): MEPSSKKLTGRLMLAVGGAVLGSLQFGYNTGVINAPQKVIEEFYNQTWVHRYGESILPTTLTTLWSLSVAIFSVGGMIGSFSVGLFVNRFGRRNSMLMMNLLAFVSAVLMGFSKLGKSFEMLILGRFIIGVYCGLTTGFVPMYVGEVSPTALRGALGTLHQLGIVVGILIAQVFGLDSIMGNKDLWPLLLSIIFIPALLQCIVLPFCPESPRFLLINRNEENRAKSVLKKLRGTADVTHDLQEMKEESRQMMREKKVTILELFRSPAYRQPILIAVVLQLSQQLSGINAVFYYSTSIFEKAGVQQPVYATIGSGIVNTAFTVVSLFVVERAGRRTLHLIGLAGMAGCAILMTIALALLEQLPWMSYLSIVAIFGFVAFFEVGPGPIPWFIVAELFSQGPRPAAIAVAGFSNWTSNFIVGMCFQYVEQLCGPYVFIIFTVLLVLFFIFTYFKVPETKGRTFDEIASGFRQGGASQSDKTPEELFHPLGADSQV

Turning to `CCc1cc(CNC2CCN(CCc3c(F)cnc4ccc(OC)nc34)CC2)cc2c1OCCO2`, the inhibition came to 23.9% in assay [1], 34.5% in assay [2] and 19.9% in assay [3].
The corresponding values for `Cc1ccccc1C1CCN(C2CCC(NC(=O)c3ccc4c(c3)-c3nocc3C(C)O4)CC2)CC1` (stereo unspecified) are 5.85%, 4.08% and 5.18%.
The corresponding values for `Cc1ccccc1C1CCN(C2CCC(NC(=O)/C=C/c3c(F)ccc(F)c3F)CC2)CC1` (stereo unspecified) are 2.52%, 2.75% and 2.13%.
On to `Cc1ccccc1C1CCN(C2CCC(NC(=O)c3cncc(-c4ccccc4)c3)CC2)CC1` (stereo unspecified), for which the inhibition stood at 6.15% in assay [1], 6.33% in assay [2] and 3.53% in assay [3].
In the same order, the values of `O=C(Nc1ccc(N2CCN(Cc3cccc(F)c3)CC2)cc1)c1cccs1` are 3.08%, 2.27% and 4.59%.
The corresponding values for `O=C(Nc1ccon1)c1cc(-c2cccnc2)nc2ccc(Br)cc12` are 2.83%, 5.32% and 0.72%.
In the same order, the values of `N#Cc1ccc(-c2ccc(C(=O)NC3CCN(CCN4CCc5c(cccc5C(F)(F)F)C4)CC3)cc2)cc1` are -0.45%, -0.02% and 1.46%.
As for `COc1cccc(C2C(C(=O)Nc3ccccc3)=C(C)N=c3sc(=Cc4ccc(O)cc4)c(=O)n32)c1` (stereo unspecified), the results for the inhibition in assay [1], in assay [2] and in assay [3] were 19.2%, 27.8% and 16.8%, respectively.
On to `O=C(/C=C/c1ccccc1O)NCCCCCN1CCC(c2c[nH]c3ccccc23)CC1`, for which the inhibition in assay [1] stood at 3.82%; in assay [2], 2.03%; in assay [3], 1.37%.
In the same order, the values of `Cc1cccc2c3c([nH]c12)C1(CCN(CCc2ccccc2)CC1)NC(C(=O)NCc1ccccc1)C3` (stereo unspecified) are 4.58%, 5.51% and 0.71%.
Turning to `COCCCN=C(S)NN=C(C)c1ccccn1`, the inhibition in assay [1] is 0.61%; in assay [2] it was -0.03%; in assay [3] it was 0%.
The corresponding values for `COc1cc(Cc2cnc(NCCN3CCNCC3)nc2N)ccc1OCc1ccc(C(F)(F)F)cc1` are 3.49%, 4.49% and 6.93%.

In general, inhibition refers to the drop in the measured response relative to a control, in per cent.

(Values after ChEMBL document CHEMBL3433997, “St. Jude Leishmania screening dataset” (2016).)
